# Experimental data as given in PubChem BioAssay (Tox21).
# Calls of active or inactive are those of the source. Calls come from the whole dose curve; as a rule, active = well fitted curve in the direction sought with a large enough effect in the repeat runs; inconclusive = weak or mixed curves; inactive = flat fitted curve, though single readings scatter.
# Test: qHTS assay to test for compound auto fluorescence at 590 nm (red) in HEK293 cell free culture (AID 720683)
# Conditions: cell-free medium autofluorescence, Ex540/Em590 red; series mostly up to 91.3 µM
# Description: U.S. Tox21 Program National Center for Advancing Translational Sciences [NCATS] NIH Chemical Genomics Center [NCGC] U.S. Environmental Protection Agency [EPA] National Institutes of Environmental Health Sciences [NIEHS] National Toxicology Program [NTP] U.S. Food and Drug Administration [FDA] Tox21 Assay Overview: Compound auto fluorescence often interferes with screening of the compound library against various biological targets and signaling pathways. Some of these compounds may have fluorophoric properties. Such properties may interfere with the assay outputs resulting in false positives and/or negatives. To decrease such complications and ensure the compound activities are relevant in terms of biological response, the Tox21 10K compound library was screened for auto fluorescence. From the fluorophores used as reporter signals in our screening assays, the auto fluorescence equivalencies of compounds against three fluorophores have been evaluated: Triamterene, Fluorescein and Rose Bengal sodium for blue, green and red fluorescence, respectively. The fluorescence intensities were measured using Excitation/Emission wavelengths at 405/460nm, 485/535nm and 540/590nm for blue, green and red labels, respectively. This assay includes the red fluorescence data.
# Tox21 Assay Protocol Summary: 5 uL of culture medium (DMEM containing 10% FBS) per well was dispensed into black wall/clear bottom 1536-well plates using a Multidrop Combi Dispenser (ThermoFisher Scientific, Waltham, MA). After 23 nL compound or DMSO vehicle was transferred into assay plate by a pintool work station (Kalypsys, San Diego, CA), fluorescence intensities in the assay plates were measured by an Envision (PerkinElmer, Shelton, CT) plate reader using three labels for measuring blue, green and red fluorescence at […] 460, 535 and 590nm respectively.
# % is set by controls: 0 for no effect and ±100 for the full control effect.
Compound,outcome,"fluorescence, % of fluorescent control"
C=CCn1c(=O)n([C@@H]2O[C@H](CO)[C@@H](O)[C@H]2O)c2nc(N)[nH]c(=O)c21,inactive,
C#CC(O)C(CC)CCCC (stereo not given),inactive,
Nc1cc(N)cc(C(=O)O)c1,inactive,
OCC(O)[C@@H](O)[C@H](O)[C@H](O)CO[C@H]1O[C@H](CO)[C@@H](O)[C@H](O)[C@H]1O (stereo not given in full),inactive,
CC(C)(O)C(=O)c1ccc(OCCO)cc1,inactive,
CSc1ccc(C=O)cc1,inactive,
CCCC(=O)O[C@]1(C(=O)CCl)[C@@H](C)C[C@H]2[C@@H]3CCC4=CC(=O)C=C[C@]4(C)[C@@]3(F)C(=O)C[C@@]21C,inactive,
CCCCNc1ccccc1,inactive,
COC(=O)[C@H]1[C@H]2C[C@@H]3c4[nH]c5cc(OC)ccc5c4CCN3C[C@H]2C[C@@H](OC(=O)COc2ccc(OC)cc2)[C@@H]1OC,inactive,
CCCOCC(C)OCC(C)O (stereo not given),inactive,
CN(C)N=Nc1ccccc1,inactive,
Cc1nccn1CC1CCc2c(c3ccccc3n2C)C1=O (stereo not given),inactive,
NC(=S)Nc1cccc2ccccc12,,-0.0289% [at 3.72 µM] (inactive)
OCC(CO)(CO)COCC(CO)(CO)CO,inactive,
CCCCCCOC(=O)CC(CC(=O)OCCCCCC)(OC(=O)CCC)C(=O)OCCCCCC,inactive,
CCCCC=O,inactive,
CC(O)CN(CCCN(C)C)CCCN(C)C (stereo not given),inactive,
N#CCc1ccccc1[N+](=O)[O-],inactive,
CC(C)COC(=O)c1ccccc1O,inactive,
CO,inactive,

Compound,outcome,"fluorescence, % of fluorescent control"
C=C(C)C(=O)NCCC[N+](C)(C)C,inactive,
CCC(=O)c1cccc(Cl)c1,inactive,
NC(=O)CCCCC1CCSS1 (stereo not given),inactive,
CC12CCC(CC1=O)C2(C)C (stereo not given),inactive,
COC(=O)CCCCCCCCC(=O)OC,inactive,
CN(C)C(=O)C(CCN1CCC(O)(c2ccc(Cl)cc2)CC1)(c1ccccc1)c1ccccc1,inactive,
CNc1ncnc2nc[nH]c12,inactive,
CCCOc1ccccc1-c1nc2n[nH]nc2c(=O)[nH]1,inactive,
O=S(=O)(c1cccc2cnccc12)N1CCCNCC1,inactive,
Cc1ccc(Nc2ccc(O)c3c2C(=O)c2ccccc2C3=O)cc1,inactive,
COc1cc(C)cc(O)c1,inactive,
COc1ccc(N=[N+]([O-])c2ccc(OC)cc2)cc1,inactive,
C=C(C)C(=O)OCCCCCCCCCCCCCCCCCC,,-0.0264% [at 18.6 µM] (inactive)
Fc1ccccc1-c1ccccc1,inactive,
C(=C(c1ccccc1)c1ccccc1)c1ccccc1,inactive,
OC1OC[C@@H](O)[C@H](O)[C@H]1O (stereo not given in full),inactive,
O=C(O)c1ccccc1-c1ccc(C(F)(F)F)cc1,inactive,
CCCCCOC(=O)Nc1nc(=O)n([C@@H]2O[C@H](C)[C@@H](O)[C@H]2O)cc1F,inactive,
CC(C)=CC(=O)O,inactive,
CCCCCCCCN(C)CCCCCCCC,inactive,
